EWS-Fli block: inhibitors of EWS/Fli oncoprotein transcriptional activity. A673 NR0B1-luciferase reporter, viability-normalised. inhibition, % at 12.6 µM. 350,000 tested, 0.67% active. AID 651661;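 active means mean inhibition of at least 50% after viability correction, with every replicate also passing that limit; inconclusive means mean reaches 50% but only one of two replicates passes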;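 further: firefly luciferase signal divided by Alamar Blue viability fluorescence both relative to DMSO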
Shn3 inh set2: inhibitors of Schnurri-3 3'UTR reporter in osteoblasts. Clone20 osteoblast Shn3 3'UTR firefly luciferase, 24 h. inhibition, % at 12.5 µM. 360,000 tested, 0.52% active. AID 588674;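 active means mean inhibition of at least 75% with every replicate also reaching 75%; inconclusive means mean inhibition at least 75% but some replicate below; inactive means mean inhibition below 75%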
LGR2 inh: inhibitors of bursicon-induced Drosophila LGR2 receptor cAMP signaling. inhibition, % at 9.99 µM. AID 720647. 380,000 tested, 0.35% active. HEK293 LGR2, CRE-luciferase, bursicon-stimulated, 4 h;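 active means drop in luminescence signal, shown as inhibition above about 50% in the replicate tests, limit read from the data, passing the limit was not always enough; inconclusive means probably only some replicates passing the limit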;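 further: agonist challenge used bursicon conditioned medium at about half maximal strength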
PAX8 reporter: PAX8 transcriptional activity inhibition; 360,000 tested, 1.2% active; inhibition, % at 12.6 µM; AID 652154; RMG-I TPO-luciferase reporter, SteadyGlo, 24 h;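 active means mean replicate inhibition at least 60% with every replicate also reaching 60%; inconclusive means only one of the two criteria is met; inactive means mean below 60% and not all replicates reaching 60%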;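 further: luciferase light reporting Pax8 driven TPO promoter activity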
CF NFkB inh: inhibitors of cystic fibrosis induced NF-kB; KKLEB NF-kB-GFP reporter, PAF-induced, GFP fluorescence overnight; inhibition, % at 5 µM; 360,000 tested, 0.86% active; AID 588850;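 active means at least 50% inhibition at 5 µM, scaled per plate between neutral and stimulator controls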;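 further: PAF is a Pseudomonas aeruginosa culture filtrate used as stimulus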
KKLEB cytotox: CF airway cell cytotoxicity counter-screen; KKLEB CF airway cells viability, ATPlite luminescence, overnight; stronger effect = lower value; cells stimulated with P. aeruginosa culture filtrate; activity change (cytotoxicity), % at 5 µM; 360,000 tested, 0.36% active;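 active means corrected activity change at or below -50% at 5 µM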
A number is an active result; - = inactive; ? = inconclusive; . = not tested or not shown. Sampled rows, rich in hits. Any-hit rate of the full collection: about 2%.

SMILES	EWS-Fli block	Shn3 inh set2	LGR2 inh	PAX8 reporter	CF NFkB inh	KKLEB cytotox
COc1ccc(CN(C)C[C@@H]2OCCCC[C@@H](C)Oc3ccc(NC(=O)Nc4ccc(OC)cc4)cc3C(=O)N([C@@H](C)CO)C[C@H]2C)cc1	-	.	.	-	.	.
COc1ccc(Cl)cc1N/C(N)=N/c1nc(CSc2ccc(C)cc2)cc(=O)[nH]1	.	80	-	.	-	-
Oc1ccc2ccccc2c1N=Nc1ccccn1	.	95	.	.	-	-
COc1ccc(CN(C)C[C@H]2OCCCC[C@H](C)Oc3ccc(NC(=O)Nc4ccc(C(F)(F)F)cc4)cc3C(=O)N([C@@H](C)CO)C[C@@H]2C)cc1	71.3	.	.	106.1	.	.
Cc1occc(=O)c1OC(=O)Nc1ccc(Cl)c(Cl)c1	-	-	-	.	77	-65
O=C(COc1nc2ccccc2nc1N1CCOCC1)NC1CCCCC1	-	-	-	-	-	-
O=C(C[C@H]1CC[C@@H]2[C@H](COC[C@@H](O)CN2S(=O)(=O)c2ccccc2)O1)Nc1ccc(-c2ccccc2)cc1	-	.	-	-	.	.
Cc1noc(C)c1S(=O)(=O)N(C)C[C@@H]1OCCCC[C@H](C)Oc2ccc(N(C)C)cc2C(=O)N([C@@H](C)CO)C[C@H]1C	-	.	-	-	.	.
Cc1ccc(S(=O)(=O)Nc2cccc(C(=O)NCc3cccnc3)c2)cc1F	?	-	-	-	-	-
O=c1cnnc(N/N=C/c2ccccn2)[nH]1	-	96	-	-	-	-
O=C(Cc1ccncc1)NCC[C@H]1CC[C@H](NC(=O)C2CCCC2)[C@@H](CO)O1	-	.	-	-	.	.
Cn1cc(C(=O)N/N=C/c2c(O)ccc3ccccc23)ccc1=O	-	91	-	-	-	-
C[C@@H]1CN([C@@H](C)CO)S(=O)(=O)c2ccc(-c3ccc(C#N)cc3)cc2O[C@@H]1CN(C)Cc1cccc(F)c1	-	.	-	63	.	.
Cc1cccc(-c2noc(CN(C(=O)C(c3ccccc3)c3ccccc3)C(C)C)n2)c1	-	84	-	-	-	-
O=C(Nc1ccc2c(c1)[C@@H]1C[C@@H](CC(=O)N3CCOCC3)O[C@H](CO)[C@@H]1O2)Nc1ccccc1F	-	.	-	-	.	.
Cn1c(=O)c(C(=O)NNC(=O)c2cccc(Cl)c2)c(O)c2ccccc21	-	-	-	-	73	-
CCOC(=O)CCc1ccc(NC(=O)/C=C/c2ccc([N+](=O)[O-])o2)cc1	51	-	-	-	-	-
CCc1cccc(CC)c1NC(=O)/C(C#N)=C/c1ccccc1C(F)(F)F	.	-	-	-	69	-56
COc1ccc(S(=O)(=O)Nc2ccc3c(c2)C(=O)N([C@H](C)CO)C[C@H](C)[C@H](CN(C)S(=O)(=O)c2ccc(F)cc2)OCCCC[C@H](C)O3)cc1	-	.	-	77.0	.	.
CC(C)(C)OC(=O)NCc1ccc(CNC(=O)c2nc[nH]c2C(=O)NCc2ccc(CNC(=O)OC(C)(C)C)cc2)cc1	-	86.8	-	-	-	-
Cc1ccc(S(=O)(=O)c2ncccc2[N+](=O)[O-])cc1	-	96	-	109	102	-65
COC(=O)C(CC#Cc1ccc2c(c1)[C@]1(C(=O)N2)[C@H](c2ccccc2OCCO)N2[C@H](c3ccccc3)[C@H](c3ccccc3)OC(=O)[C@H]2[C@@H]1C(=O)N1CCN(c2ncccn2)CC1)C(=O)OC	59.7	.	.	109.8	.	.
Cc1noc(C)c1NC(=O)Nc1ccc2c(c1)C(=O)N([C@@H](C)CO)C[C@H](C)[C@@H](CN(C)Cc1ccncc1)O2	-	.	-	-	.	.
CCCC#Cc1ccc([C@@H]2[C@H](CO)N3C(=O)CN(C(=O)c4ccc(F)cc4)C[C@@H]23)cc1	-	.	-	.	.	.
Cc1cc(C)cc(N2C(=O)c3nccnc3C2=O)c1	-	-	-	-	-	-
SMILES	EWS-Fli block	Shn3 inh set2	LGR2 inh	PAX8 reporter	CF NFkB inh	KKLEB cytotox
COCc1cc(C)nc(SCC(=O)Nc2nc(C)cs2)c1C#N	62	-	-	-	-	-
CCC(=O)N1CC2(C1)[C@@H](c1ccc(-c3ccc(F)cc3)cc1)[C@H](CO)N2C(=O)CC	-	.	-	-	.	.
C[C@H]1CN([C@@H](C)CO)C(=O)Cc2cc(NC(=O)Nc3ccc(F)cc3)ccc2O[C@@H]1CN(C)Cc1ccc(C(=O)Nc2ccccc2N)cc1	-	.	-	-	.	.
COc1ccccc1CN1C[C@H](C)[C@@H](OC)CN(C)C(=O)c2ccc(NC(C)=O)cc2OC[C@H]1C	-	.	-	-	.	.
O=C(N/N=C\c1c(O)ccc2ccccc12)c1cncc(Br)c1	-	87	-	65	-	-
c1ccc(CCNc2nc3ccccc3n3nnnc23)cc1	.	-	.	.	-	-
C[C@H](CO)N1C[C@H](C)[C@@H](CN(C)Cc2ccc(C(=O)Nc3ccccc3N)cc2)Oc2ccc(N(C)C)cc2CC1=O	-	.	-	-	.	.
C=CCC[C@H](Cc1ccc(F)cc1)C(=O)OC[C@@H](NC(=O)[C@@H](CC=C)CC(=O)N(CCO)Cc1ccccc1)C(C)(C)C	-	-	-	64.1	-	-
O=C(CN1C(=O)c2ccccc2S1(=O)=O)c1ccccc1F	.	-	73	-	-	-
COCC(=O)Nc1ccc2c(c1)[C@H]1C[C@H](CC(=O)NCC3CC3)O[C@@H](CO)[C@H]1O2	-	.	-	.	.	.
O=C(NCCc1ccccc1)C(c1cccs1)N(C(=O)CCl)c1ccc(Cl)cc1 (centres undefined)	.	-	-	111	105	-89
COc1ccc(S(=O)(=O)N2CC[C@@H]3[C@@H](CO)N(C)c4ccc(-c5ccc(F)cc5)cc4[C@@H]32)cc1	-	.	-	66	.	.
COc1cccc(CN2[C@H](CO)[C@@H](c3ccccc3)C23CN(C(=O)C2CCC2)C3)c1	-	.	-	.	.	.
O=C(NCC[C@H]1CC[C@@H](NS(=O)(=O)Cc2ccccc2)[C@H](CO)O1)C1CC1	-	.	-	-	.	.
Cc1ccccc1S(=O)(=O)N[C@H]1CC[C@@H](CCn2cc(-c3ccccc3)nn2)O[C@@H]1CO	-	.	-	-	.	.
O=C(Cc1ccccc1)c1ccccc1C(=O)N1CCCCC1	-	-	-	108	-	-
CCS(=O)(=O)NCC[C@H]1CC[C@H](NC(=O)C2CCOCC2)[C@@H](CO)O1	-	.	-	-	.	.
C[C@@H]1CN([C@H](C)CO)C(=O)c2cc(NC(=O)Nc3ccccc3)ccc2O[C@@H](C)CCCCO[C@@H]1CN(C)C(=O)Cc1ccccc1	-	.	-	-	.	.
C[C@@H]1CN([C@@H](C)CO)C(=O)Cc2cc(NS(=O)(=O)c3ccc(Cl)cc3)ccc2O[C@@H]1CN(C)S(=O)(=O)c1cccs1	-	.	-	.	.	.
COc1ccc(C)cc1NC(=O)C1CCCN(S(=O)(=O)c2cccc3nonc23)C1 (centres undefined)	-	-	-	141	-	-
O=C(COc1coc(CN2CCc3ccccc3C2)cc1=O)Nc1cccc(F)c1	-	-	-	-	-	-
C[C@@H]1CN([C@@H](C)CO)C(=O)c2c(c3ccccc3n2C)-c2ccccc2CO[C@H]1CN(C)S(=O)(=O)c1cccc(F)c1	-	.	-	86.8	.	.
Cc1ccc(S(=O)(=O)Nc2ccc3c(c2)C(=O)N([C@H](C)CO)C[C@H](C)[C@H](CN(C)Cc2ccc4c(c2)OCO4)OCCCC[C@@H](C)O3)cc1	-	.	-	-	.	.
Cc1cc(-c2cccnc2)c(C#N)c(SCc2cccc(F)c2)n1	.	-	-	.	54	-62
CCc1nc(N2[C@H](C#N)[C@H](c3ccccc3-c3ccccc3F)[C@@H]2CO)sc1C	-	.	-	-	.	.
COc1ccc(-c2nc3ccccc3s2)cc1	79	-	80	-	-	-
COc1cccc(-c2ccc3c(c2)[C@H]2[C@H](CCN2C(=O)NC2CCCCC2)[C@@H](CO)N3C)c1	-	.	-	96	.	.
